15 compounds from PubChem BioAssay AID2716 (Broad Institute, 2010) can be followed below.

The whole screen tested about 320,000 compounds, of which about 3,300 (1%) were called active.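 How the source made its calls: active means every valid replicate shows activation above 250% relative to neutral control wells; inactive means the rest, any valid replicate at or below 250%.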 The sample as a whole holds a higher share of actives than the screen did.

This test can be described thus: restored growth of temperature-sensitive Mot1-301 yeast – S. cerevisiae, ATP luminescence, 38.5C, SUMOylation pathway inhibitor project, primary screen (AID 2716). Particulars: S. cerevisiae Mot1-301 growth rescue, at 18.8 µM, active compounds read high.
Consider `C[C@@]1([C@@H](NP(=O)(c2ccccc2)c2ccccc2)c2ccccc2)C[C@H]1CCO`, for which the growth rescue was 28.7% (inactive).

On to `COc1ccccc1OC(=O)c1ccc(C)c(S(=O)(=O)N2CCOCC2)c1`, for which the growth rescue is -7.94% (inactive).

Turning to `CC(=NCc1ccc2c(c1)OCO2)c1c(O)[nH]c(=O)[nH]c1=O`, the growth rescue is -26.7% (inactive). As for `COc1ccccc1-n1c(O)c(C=NC2CC2)c(=O)[nH]c1=O`, the figure is -17.5% (inactive).

`CCCC(C)n1[nH]c(=O)c2c1NC(=O)CSC2c1ccc(OC)c(OC)c1` (stereo not given): the growth rescue was -11.2% (inactive).

In the case of `COc1ccc(-n2c(-c3ccccc3)nc3ccccc3c2=O)cc1`, the growth rescue is 524% (active). Consider `COc1ccc(-n2c(O)c(C(C)=Nc3ccc4c(c3)CCC4)c(=O)[nH]c2=O)cc1`, for which the growth rescue is -1.78% (inactive).

As for `c1ccc(CCN2CCC3(CC2)OCCO3)cc1`, the growth rescue is 313% (active).

Consider `CCOP(=O)(OCC)C(O)c1ccc(OC)cc1OC` (stereo not given), for which the growth rescue is -5.29% (inactive). As for `O=c1c2ccccc2nc(-c2ccccc2)n1-c1ccccn1`, the figure is -8.46% (inactive). Take `O=C(c1ccccc1[N+](=O)[O-])N1CCC2(CC1)OCCO2`: the growth rescue was -11.1% (inactive). As for `COc1ccc(N=Cc2c(O)n(C)c(=O)[nH]c2=O)cc1`, the figure is 842% (active); as for `CC(Cc1ccccc1)NCCC(c1ccccc1)c1ccccc1` (stereo not given), -27.1% (inactive); as for `O=C(Nc1cccc2ccccc12)N1CCC2(CC1)OCCO2`, 2.67% (inactive). As for `Cc1ccc(-n2c(-c3ccc([N+](=O)[O-])cc3)nc3ccccc3c2=O)cc1`, the figure is 30.7% (inactive).
